Source: PubChem BioAssay
DT40 TDP1 no CPT = qHTS for Inhibitors of human tyrosyl-DNA phosphodiesterase 1 (TDP1): qHTS in cells in absence of CPT. 15% of 420,000 active. AID 686978, 2013. DT40 Tdp1-/- hTDP1 cells, no CPT, ATP luminescence, 48 h. Potency, µM (doses to about 46.2 µM), without a hit: top-dose activity change, negative = growth inhibition, actives largely listed as inhibitors; further: potency means the concentration at half of the fitted maximal effect; on the % scale 0 is the no-effect control and ±100 the full control effect; nearly all actives have a fitted effect of over 55% in size
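DT40 Tdp1-/-;hTDP1 cells, no CPT (DMSO vehicle only), 400 cells/well; compounds pin-transferred; ≥48 hr, 37 °C; CellTiter-Glo 30 min RT dark, luminescence read.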
D3 antag = antagonists of human D3 dopamine receptor; P35462; 2.5% of 360,000 active; D3R cells, DiscoveRx beta-arrestin luminescence, antagonist mode; hits give low values; max response, negative = inhibition, %; in the data active means max response below about -50%; inconclusive means no clear call, values can overlap the other calls; further: on the % scale 0 is the no-effect control and ±100 the full control effect
Target sequence (P35462 whole entry, looked up): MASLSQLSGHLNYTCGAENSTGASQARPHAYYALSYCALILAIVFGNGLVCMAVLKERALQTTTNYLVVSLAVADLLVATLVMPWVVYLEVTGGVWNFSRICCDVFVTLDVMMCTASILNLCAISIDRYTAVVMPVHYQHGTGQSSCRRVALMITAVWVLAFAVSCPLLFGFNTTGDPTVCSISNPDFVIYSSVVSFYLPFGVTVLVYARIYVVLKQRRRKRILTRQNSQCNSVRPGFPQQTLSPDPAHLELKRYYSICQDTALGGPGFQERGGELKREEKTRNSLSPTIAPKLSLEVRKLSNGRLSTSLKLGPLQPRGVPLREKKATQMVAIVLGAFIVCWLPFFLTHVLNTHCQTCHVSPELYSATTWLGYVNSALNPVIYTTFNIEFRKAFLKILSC
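Cells expressing the human receptor were seeded at 1500 cells/well, incubated overnight at 37 degrees C in 5% CO2, then exposed to library compounds with dopamine controls for 90 minutes at 37 degrees C before luminescent detection.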
D3 ag = activates the human D3 dopamine receptor | max activation, % | AID 652048 | 0.58% of 410,000 active | D3R DiscoveRx beta-arrestin cells, luminescence, 90 min; in the data active means max activation above about 30%; further: 0% is about no effect
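Agonist mode: compounds and dopamine controls were applied to plated cells for 90 min at 37 degrees C after an overnight attachment at 1500 cells/well. Luminescent read-out followed 30 - 60 minutes at room temperature with DiscoveRx detection reagent.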
ClpP mod = qHTS Assay for Activators of ClpP; Potency, µM (series often up to 57.5 µM), without a hit: top-dose activity change, negative = active; AID 651965, 2013; 1.9% of 340,000 active; ATP-dependent Clp protease proteolytic subunit (Bacillus subtilis (strain 168)), P80244; purified B. subtilis ClpP, FRET peptide cleavage, 20 min; active means well fitted falling curve with a large enough effect; inconclusive means small, poorly fitted or top-dose-only effect; inactive means no such curve, though single readings can be large or run the other way; further: potency means the concentration at half of the fitted maximal effect; the source files actives as falling curves though it sought activators and does not explain the sign; nearly all actives have a fitted effect of over 65% in size
Target sequence (P80244 whole entry, looked up): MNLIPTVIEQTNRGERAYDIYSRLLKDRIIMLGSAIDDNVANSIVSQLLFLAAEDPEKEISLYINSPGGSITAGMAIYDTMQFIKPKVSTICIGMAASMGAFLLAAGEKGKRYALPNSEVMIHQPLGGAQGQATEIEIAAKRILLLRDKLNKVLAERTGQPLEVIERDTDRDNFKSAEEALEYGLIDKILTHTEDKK
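Purified B. subtilis ClpP, 10 microg/mL final in Tris/HCl pH8 with KCl, BSA, glycerol and Tween-20, cleaved an Abz/nitrotyrosine-quenched decapeptide. Fluorescence (ex 320, em 430) was read at 0 and 20 min at room temperature. Delta was normalized to 5.8 microM ADEP and DMSO/no-enzyme controls.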
DT40 TDP1 CPT = growth inhibition of DT40 Tdp1-/-;hTDP1 cells with camptothecin (screen for TDP1 inhibitors). Potency, µM (top dose mostly 46.2 µM), inactives show at the highest dose activity change, negative = growth inhibition, usual class: inhibitors. chicken DT40 Tdp1-/-;hTDP1 cells + 20 nM CPT, ATP luminescence, 48 h. 12% of 420,000 active; further: potency means the concentration at half of the fitted maximal effect; on the % scale 0 is the no-effect control and ±100 the full control effect; nearly all actives have a fitted effect of over 55% in size
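Cell growth measured by CellTiter-Glo luminescence after a minimum 48 h, 37 C compound exposure with 20 nM CPT in Tdp1-knockout DT40 cells stably expressing hTDP1, seeded 400/well; qHTS titration format.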
IL1B secr inh = blocks inflammasome-driven IL-1 beta release | 4.7% of 360,000 active | THP-1 LPS/ATP IL-1B secretion, AlphaLISA, 16 h; hits give low values | activity change, % at 57.5 µM; in the data active means activity change below about -50%; inconclusive means mostly about -30% to -49%; further: on the % scale 0 is the no-effect control and ±100 the full control effect
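Secreted IL-1B measured by AlphaLISA bead assay after 16 h compound exposure of THP-1 cells; compounds (final up to 57.5 uM) added 1 h before LPS (250 ng/mL) and ATP (1.25 mM) stimulation; lower signal means less secretion.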
Starred values were filed as active, the others as inactive; ? = inconclusive; . = no result shown; ! = a repeat was not active; [ ] = remark or other dose. Sampled rows, rich in hits. Any-hit rate of the full collection: about 21%. Unless noted, the call rests on the fitted dose curve; in most records, active means well fitted inhibition curve with a large enough effect; inconclusive means small, poorly fitted or top-dose-only effect; inactive means flat fitted curve, though single readings scatter.

SMILES | DT40 TDP1 no CPT | D3 antag | D3 ag | ClpP mod | DT40 TDP1 CPT | IL1B secr inh
CC(C)(C)c1ccc(C(=O)/C=C2\NC(=O)CS2)cc1 | 18µM* | 13 | 3 | -4% | 15µM* | -23
Cc1ccc(-n2nc(C)c(=O)c(-c3ccccc3)c2NC(=O)C(C)C)cc1 | -6% | 0 | -2 | . | 0% | 16
Cc1nc2ccccc2c(=O)n1NS(C)(=O)=O | 0% | -13 | 2 | -1% | 10% | -3
Cc1cnc(CNc2ncnc3ccc(-c4ccoc4)cc23)cn1 | -19% | . | . | . | ? | .
OCc1ccc(-c2nn(Cc3ccccc3)c3ccccc23)o1 | 18µM*! | 0 | 9 | 5% | 11µM*! | -11
CC1(C)Cc2c(cnn2-c2ccc(F)cc2)C(NC(=O)c2ccco2)C1 (centres undefined) | -26% | -1 | 0 | 2% | -10% | 14
CCOc1ccc(NC(=O)C(C)Oc2ccccc2C(=O)Nc2cccc(Cl)c2Cl)cc1 (centres undefined) | 18µM* | 15 | 6 | 0% | ? | 55
COc1cc(CNc2ccc(N3CCOCC3)cc2)cc(Br)c1OC | 16µM* | -13 | 0 | -2% | ? | -15
COc1ccc(C=C2C(=O)OC(C)(C)OC2=O)cc1OC | -10% | 0 | -2 | -1% | -1% | -1
CCc1nc2c(OCc3ccccc3C)cccn2c1N(C)C(=O)C(C)C | 16µM* | -78* | -19 | ? | 18µM* | 114
O=C(C[C@H]1C[C@H](C(=O)N2CCCCC2)[C@@]2(CCc3ccccc3)c3[nH]c4ccc(Cl)cc4c3CCN2C1=O)NCCc1ccccn1 | 18µM* | ? | -6 | -2% | ? | 0
COCCn1c(SCC(=O)Nc2cc(C)on2)nc2cc(Cl)ccc2c1=O | ? | -6 | 2 | 0% | -5% | 0
O=C(/C(=C/O)N=Nc1ccccc1)c1ccncc1 | ? | -19 | 1 | 2% | ? | 7
CCc1nnc(SCc2nc(-c3ccc(OC)c(OC)c3)oc2C)c2cc3sc(C)cc3n12 | ? | . | -14 | -8% | ? | .
CN(C(=O)c1ccc(NC(=O)Cc2ccc(NC(=O)C3CCCN(C(=O)CCc4ccccc4)C3)cc2)cc1)C1CCCC1 (centres undefined) | 21µM* | 0 | 7 | 0% | 23µM* | -8
Cc1cccc(C)c1OCC(=O)NNC(=O)c1ccoc1C | -1% | 3 | -1 | -2% | -10% | 2
Cc1ccc(C)c(NC(=O)c2ccc3ccccc3n2)c1 | ? | -16 | -2 | 35µM* | ? | 26
O=C(Nc1ccc(S(=O)(=O)N(Cc2ccccc2)c2ccccc2)cc1)c1ccc(F)cc1 | 6.5µM* | . | 1 | ? | 23µM* | .
COC(=O)c1ccc(C(=O)OC)c(NC(=O)CN(C)Cc2ccccc2)c1 | 16µM* | 35 | 9 | . | -30% | 8
COc1cc(CNc2ccc3[nH]c(=O)[nH]c3c2)ccc1OCc1ccc(Cl)cc1 | ? | 7 | 7 | 12% | ? | -2
CCn1nc(C)c(CN2Cc3ccccc3OC(c3ccccc3OC)C2)c1C (centres undefined) | ? | . | . | . | 3%[9.04 µM] | .
CCN1CCN(C(=O)c2ccc(Sc3ccccc3Cl)c([N+](=O)[O-])c2)CC1 | ? | ? | -8 | -1% | ? | -11
O=C(O)CCC(=O)NN1C(=O)c2ccccc2NC1c1ccc(F)cc1 (centres undefined) | -5% | -9 | -14 | . | 1% | 3
CN(C)S(=O)(=O)c1cccc(NC(=O)CSc2nc3ccccc3n2-c2ccccc2)c1 | 26µM* | 3 | 3 | -3% | ? | -11
CC(NC(=O)/C=C/c1ccc(Br)cc1)c1ccccc1 (centres undefined) | ? | 0 | -3 | -4% | 16µM* | -4
SMILES | DT40 TDP1 no CPT | D3 antag | D3 ag | ClpP mod | DT40 TDP1 CPT | IL1B secr inh
CCCCCCCN1C(Nc2ccccc2)=NC[C@@H]1CC(C)C | 16µM* | -1 | -62 | -2% | 12µM* | -78*
CNC(=S)N1N=C(c2ccc(Br)cc2)CC1c1ccc(Br)cc1 (centres undefined) | 12µM* | 4 | 0 | 8% | 15µM* | ?
CCOC(=O)[C@]12CCC=C1N(Cc1cccc3ccccc13)C(=O)[C@H](CC(=O)NCc1ccccc1)C2 | ? | -12 | 2 | -4% | ? | 0
CCOc1ccc2nc(NC(=O)c3ccc(C)o3)sc2c1 | 18µM* | 15 | 8 | 0% | ? | -30
CSc1ccccc1OC1CCN(Cc2ccccc2)CC1 | ? | -92* | -33 | 0% | -10% | -82*
CC1CN(S(=O)(=O)c2cccc(C(=O)N(C)C3CCCCC3)c2)CC(C)O1 (centres undefined) | 10µM* | 39 | 6 | -2% | 18µM* | 38
Cc1cccc(-n2cc(-c3ccccc3)c3c(N4CCOCC4)ncnc32)c1 | ? | 30 | 14 | . | ? | -67*
COc1ccc(-c2ccc(CN3C(C)C(=O)N(Cc4cn(CC5CCCCC5)nn4)CCS3(=O)=O)cc2)cc1 (centres undefined) | 10µM* | -5 | 8 | -6% | 15µM* | 5
CN(Cc1ccccc1)c1oc(-c2ccco2)nc1C#N | -15% | 0 | -2 | ? | -1% | -71*
Cc1cccc(NC(=O)C2CCN(S(=O)(=O)c3ccc4c(c3)OCCCO4)CC2)n1 | 21µM* | 10 | -13 | . | ? | -12
CCc1ccc(NC(=O)CSc2nc3ccccc3c(=O)n2CCCC(=O)NCCCN2CCOCC2)cc1 | ? | 3 | -5 | . | -2% | -103*
CC(C)c1nc2sc3c(SCC(N)=O)ncnc3c2c2c1CCC2 | -8% | 1 | 9 | . | -4% | -5
C[C@]12c3[nH]c4ccc(Cl)cc4c3CCN1C(=O)[C@@H](CC(=O)NCCc1ccccn1)C[C@@H]2C(=O)N1CCOCC1 | -29% | 1 | -7 | 0% | ? | -27
CCC(C)[C@H]1CN=C(N)N1CC1CCCCC1 (some centres undefined) | 2.3µM* | 22 | 3 | -3% | 2.6µM* | -1
